Laboratory results: PubChem BioAssay AID624296 (National Center for Advancing Translational Sciences (NCATS), 2012)
Among all 350,000 compounds or so, about 9,900 (2.8%) were called active. Inconclusive results (about 15%) are left out. Calls follow the shape of the dose curve; as a rule, active = well fitted activation curve with a large enough effect; inconclusive = small, poorly fitted or top-dose-only effect; inactive = no such curve, though single readings can be large or run the other way. The list comes from a sample in which actives are over-represented; it also holds similar structures and randomly drawn compounds. Entries that show only a call come without a potency.

test: A quantitative high throughput screen for small molecules that induce DNA re-replication in MCF 10a normal breast cells.; also: nearly all actives have a fitted effect of over 50% in size; settings: MCF 10A DNA re-replication, Hoechst nuclear intensity, 48 h; series mostly up to 46.1 µM
Source text: H Molecular Libraries Probe Production Network [MLPCN]
NIH Chemical Genomics Center [NCGC]
Assay Provider: Melvin DePamphilis, NICHD, NIH
Eukaryotic cells normally restrict genome duplication to once per cell division. When this process is aberrant, DNA re-replication occurs when cells reinitiate DNA replication before the first round of replication is complete. DNA re-replication induces the DNA damage response, arrests cell proliferation, and triggers apoptosis. The cell cycle components cyclin A, Cdt-1, Cdc6 and geminin are critical regulators of this process and their misregulation results in DNA re-replication in normal and cancer cells. To identify compounds that induce re-replication in normal cells, an image-based assay was used to measure DNA content of nuclei, as detected by the fluorescent DNA binding dye, Hoechst. Cell nuclei were imaged by a fluorescence scanning plate imager and compounds that induce DNA re-replication were identified by the increase of nuclei with elevated fluorescence intensity
For screening, 250 cells in 5 uL/well were dispensed into black clear 1536-well plates (Aurora) using a solenoid-based dispenser. Following transfer of 23 nL compound or DMSO vehicle by a pin tool, the plates were incubated 48 hr at 37 C and 5% CO2. After addition of 1 uL/well Hoescht stain, the plates were incubated 40 min at 37 C, 5% CO2 and total intensity of fluorescent objects (nuclei) were enumerated by an Acumen Explorer Ex3 (TTP LabTech) fluorescence scanning plate imager (405 nm excitation, 500-530 nm emission).
Keywords: NIH Roadmap, MLPCN, MLI, MLSMR, qHTS, NCGC, DNA replication, cancer
Potency is read from the fitted curve at half-maximal effect.

| SMILES | Potency |
| --- | --- |
| Cn1c(C(=O)NCCCN2CCN(c3cccc(Cl)c3)CC2)cc2c(=O)n(C)c3ccccc3c21 | 14.6 µM (active) |
| COc1ccccc1C1CCN(c2ccc([N+](=O)[O-])cn2)CC1 | inactive |
| CCc1cccc(NC(=O)COC(=O)c2cc(=O)c3ccccc3o2)c1 | inactive |
| CCOC(=O)N1CCN(C(=O)C2CCN(c3ncnc4c3sc3cccc(F)c34)CC2)CC1 | inactive |
| CCOc1ccc(OCC)c(NC(=O)CCS(=O)(=O)c2ccc(C)cc2)c1 | inactive |
| COc1ccc(CN(C)C(=O)Cc2c[nH]c3ccccc23)c(OC)c1OC | inactive |
| COc1ccc(-c2csc(NC3OC(=O)c4ccccc43)n2)cc1 (stereo unspecified) | 11.6 µM (active) |
| O=c1oc2ccccc2c(=O)c2ccccc12 | inactive |
| CCCN1C2CCCC1CC(NC(=O)NC13CC4CC(CC(C4)C1)C3)C2 (stereo unspecified) | inactive |
| C=CCNC(=O)c1csc(-c2ccccc2)n1 | inactive |
| Cc1ccc(S(=O)(=O)N/N=C\c2cc3c(cc2[N+](=O)[O-])OCO3)cc1 | 23.1 µM (active) |
| COc1ccc(C)cc1Nc1nc(-c2c(C)[nH]c3ccccc23)cs1 | 18.4 µM (active) |
| C=CCNC(=O)c1cc2nc(C3CC3)cc(C(F)F)n2n1 | inactive |
| Cc1ccc(Nc2nnc(SC(C)C(=O)NC3CC3)s2)cc1 (stereo unspecified) | inactive |
| COc1ccc(OC)c(C(=O)c2ccc(Cl)cc2)c1 | inactive |
| COc1ccc(CCNC(=O)CCn2c(=O)c3ccccc3n(CC(=O)NCC3CCCO3)c2=O)cc1OC (stereo unspecified) | inactive |
| Nc1ccccc1SCc1cc([N+](=O)[O-])cc2c1OCOC2 | inactive |
| CCS(=O)(=O)Nc1cccc(-c2cc(-c3ccccc3)c3cc(C)ccc3n2)c1 | 14.6 µM (active) |
| CCOC(=O)c1c(-c2ccccc2)oc2ccc(OCC(=O)NN)cc12 | inactive |
| Cc1cccc(OCC(=O)NC(=S)Nc2ccccc2N2CCOCC2)c1 | inactive |
| Cc1cnc(NC(=O)CSc2nnc(-c3ccc(Cl)cc3Cl)n2N)s1 | inactive |
| CCC1([N+](=O)[O-])COC(c2ccc(C)cc2)OC1 (stereo unspecified) | inactive |
| CCCOc1ccc(Cn2ccnc2)cc1[N+](=O)[O-] | inactive |
| O=C(CSc1ncn[nH]1)Nc1ccc(Br)cc1Br | inactive |
| O=C(Cc1ccc([N+](=O)[O-])cc1)NCCc1ccc2c(c1)OCO2 | inactive |
| CC(C)COc1ccc(C(=O)NNC(=O)CCC(=O)c2cccs2)cc1 | inactive |

| SMILES | Potency |
| --- | --- |
| Cc1ccccc1Nc1nc(N)nc(COC(=O)CCC(=O)c2ccc(F)cc2)n1 | inactive |
| CN(C(=O)c1cccc(NC(=O)C2CCN(C(=O)OC(C)(C)C)CC2)c1)C1CCC1 | inactive |
| COc1ccc(S(=O)(=O)Nc2ccc3cn[nH]c3c2)cc1[N+](=O)[O-] | inactive |
| CN(CC(=O)NCCc1ccc(F)cc1)CC(=O)Nc1ccc(F)c(F)c1F | inactive |
| N#Cc1ccc(CN2CCN(CC(=O)Nc3ccccc3C(=O)NC3CC3)CC2)cc1 | inactive |
| NS(=O)(=O)c1ccc(CNC(=O)c2cccc(S(=O)(=O)N3CCc4ccccc43)c2)cc1 | inactive |
| CCOc1cc(/C=C/C(=O)OCC(=O)NCCN2C(=O)CSC2=O)ccc1OCC(C)C | inactive |
| CC(C)c1ccc(C=NNc2ccc([N+](=O)[O-])cn2)cc1 | 6.51 µM (active) |
| CCCn1nc(NS(=O)(=O)c2ccc(F)cc2)c2cc3ccccc3nc21 | inactive |
| O=C(COC(=O)c1cccnc1Cl)Nc1ccc(S(=O)(=O)N2CCOCC2)cc1 | inactive |
| CCOC(=O)/C(C#N)=C/c1cn(CCC(=O)O)nc1-c1ccc(Br)cc1 | inactive |
| CCCN(CC1CC1)C(=S)NC(=O)c1ccccc1Br | inactive |
| NNC(=O)c1oc2nc(-c3ccccc3)cc(-c3ccco3)c2c1N | 20.6 µM (active) |
| CSc1ncc(Sc2ccccc2)c(C(=O)O)n1 | inactive |
| Cc1cc(NC(=O)CSc2ncc(C(F)(F)F)cc2Cl)no1 | inactive |
| CCOC(=O)c1sc(NC(=O)CSc2ncccn2)c(C#N)c1C | 14.6 µM (active) |
| CCSc1nnc(NC(=O)c2ccc(C)cc2)s1 | inactive |
| Cc1ccc(NC(=O)CC2S/C(=N/N=C3\CCCc4ccccc43)NC2=O)cc1 (stereo unspecified) | 14.6 µM (active) |
| COc1ccc(CNCCCn2cnc3c(OCc4ccccc4)ncnc32)cc1 | inactive |
| CSc1nc(C)cc(SC(C(C)=O)C(=O)Nc2ccccc2)n1 (stereo unspecified) | inactive |
| C=CCSc1nsc(NC(=O)Nc2cccc(C(C)=O)c2)n1 | inactive |
| S=C1SCN(CCN2CCOCC2)CN1Cc1ccccc1 | inactive |
| CCOC(=O)c1[nH]c2c(c1-c1ccccc1)C(=O)CC(c1ccc(Cl)cc1)C2 (stereo unspecified) | inactive |
| CCc1nc2sc(C(=O)O)c(N)c2c2c1CCCC2 | inactive |
| CCCN(C(=O)CSc1nnc(N)s1)c1c(N)n(Cc2ccccc2)c(=O)[nH]c1=O | inactive |
| Cc1cccc(NC(=S)N2CCC(c3nc4ccccc4s3)CC2)c1 | inactive |

| SMILES | Potency |
| --- | --- |
| CN(C)CCCn1c(N)c(C#N)c2nc(C#N)c(C#N)nc21 | 7.31 µM (active) |
| CCCc1nc(SCC(=O)N2CCCC2)c2c(=O)n(C)c(=O)n(C)c2n1 | inactive |
| O=C(OCC(=O)N1CCc2ccccc21)c1ccc([N+](=O)[O-])cc1 | inactive |
| O=C(COC(=O)c1cc(S(=O)(=O)N2CCOCC2)ccc1Cl)NCCc1ccccc1 | inactive |
| O=C(CN1C(=O)NC2(CCOc3ccccc32)C1=O)Nc1cccc([N+](=O)[O-])c1 (stereo unspecified) | inactive |
| CN(C)S(=O)(=O)c1ccc(C(=O)NCC(C)(C)N2CCOCC2)cc1 | inactive |
| CN1C(=O)c2ccc(C(=O)Nc3ccc(Br)cn3)cc2C1=O | inactive |
| CCN([C@H](CO)C(C)C)S(=O)(=O)c1ccccc1Br | inactive |
| CCOC(=O)C1=C(c2ccc(OC)cc2)C(=O)c2ccccc2C1=O | 2.91 µM (active) |
| CC(NC(=O)COC(=O)c1ccc2ccccc2n1)c1ccccc1 (stereo unspecified) | inactive |
| COc1cc(Cl)ccc1OCc1cc(C(=O)N2CC[C@@H]3CCCC[C@H]3C2)no1 | 16.4 µM (active) |
| O=C(O[C@@H]1[C@H](Cc2ccccc2)NS(=O)(=O)[C@H]2C[C@@H]3C=C[C@]12O3)c1ccccc1Br | inactive |
| O=C(OCc1ccc(-c2ccccc2)cc1)c1cccc(O)c1 | 20.6 µM (active) |
| CC(C)c1ccc(OCC(O)CN2CCN(c3ccccn3)CC2)cc1 (stereo unspecified) | 16.4 µM (active) |
| O=C1/C(=C/c2ccc3c(c2)OCO3)CCC/C1=C\c1ccc2c(c1)OCO2 | 14.6 µM (active) |
| C(#CCN1CCOCC1)CCCN1CCOCC1 | inactive |
| COc1cccc(C(=O)Nc2ccc(N3CCN(C(=O)c4ccco4)CC3)cc2)c1 | 20.6 µM (active) |
| CC(C)n1c(-c2cccs2)nc2ccccc21 | inactive |
| CN1C(=O)[C@H]2[C@@H](/C=C/c3ccccc3)N3C(=O)CN(Cc4ccc(-c5ccccc5)cc4)C(=O)[C@@]3(C)[C@H]2C1=O | inactive |
| Cc1cccc(NC(=O)c2cc([N+](=O)[O-])ccc2N2CCN(C)CC2)c1 | inactive |
| CC(=O)Nc1ccc(OCC(O)CN2CCN(c3ccccc3Cl)CC2)cc1 (stereo unspecified) | inactive |
| COc1ccccc1NC(=O)CSc1nc2sc3c(c2c(=O)n1-c1ccccc1)CCN(C)C3 | inactive |
| CC(=O)c1c(N2CCOCC2)nc(=S)n(-c2cc(C)ccc2C)c1C | 1.3 µM (active) |
| COc1cc2c(cc1OC)C(Cc1cc(OC)c(OC)cc1[N+](=O)[O-])=NCC2 | inactive |
| O=C(COc1ccccc1F)Nc1nc(-c2ccccn2)cs1 | inactive |
| CCOC(=O)C1CCN(c2ncnc3c2c(-c2ccccc2)cn3-c2ccc(C)cc2)CC1 | inactive |

| SMILES | Potency |
| --- | --- |
| CCCCN(CC(=O)Nc1cccc(S(=O)(=O)N2CCCC2)c1)Cc1nc2ccccc2c(=O)[nH]1 | inactive |
| CCN(c1ccccc1)S(=O)(=O)c1ccc(C(=O)Nc2ccccc2OC)cc1 | inactive |
| O=C(NCCN1CCOCC1)c1ccc2c(c1)N(Cc1ccc(Cl)cc1)CCS2 | inactive |
| CCn1ccnc1CN(C)C(=O)c1cc(COc2ccc(Cl)cc2OC)on1 | inactive |
| CC(NC(=O)COC(=O)CCC(=O)c1ccc(Cl)cc1)c1ccccc1 (stereo unspecified) | inactive |
| O=C(NC1CCCCC1)c1cc([N+](=O)[O-])ccc1N1CCOCC1 | inactive |
| O=C(Nc1nnc(SCc2c(Cl)cccc2Cl)s1)C1CCCO1 (stereo unspecified) | 11.6 µM (active) |
| O=[N+]([O-])c1cccc(C=NN=Cc2ccccc2O)c1 | inactive |
| COc1ccc(S(=O)(=O)N2C[C@H]3CON(C)[C@H]3C[C@H]2c2cccc(Br)c2)cc1 | inactive |
| Cc1occc1-c1nnc(SCC(=O)NC2(C#N)CCCC2)n1C | inactive |
| O=C(CNC(=O)c1ccco1)NNC(=O)c1ccc(Br)cc1 | inactive |
| O=C(Nc1cccc(S(=O)(=O)NC2=NCCC2)c1)c1ccc(F)cc1F | inactive |
| CC1CCCCC1NC(=O)NC(=O)COC(=O)C1=NN(c2ccccc2)C(=O)CC1 (stereo unspecified) | inactive |
| COc1ccc(/C=N/NC(=O)c2ccc3c(c2)OCCO3)c(OC)c1 | inactive |
| Cc1ccc(NC(=O)NC2CCCCC2)cc1S(=O)(=O)N1CCOCC1 | inactive |
| CC(C)(C)OC(=O)N1CCC(NC(=O)c2[nH]cnc2C(=O)N[C@@H](Cc2ccccc2)C(=O)OCc2ccccc2)CC1 | 14.6 µM (active) |
| O=C(CCCCCCCC(=O)N1CCCCC1)N1CCCCC1 | inactive |
| C=CC[C@@H](CC(=O)N[C@H](CO)Cc1ccccc1)C(=O)N[C@@H](COC(=O)[C@@H](CC=C)Cc1ccc(F)cc1)Cc1c[nH]c2ccccc12 | inactive |
| CCn1c(SCC(=O)Nc2nccs2)nnc1-c1ccco1 | inactive |
| COc1ccc(CN(C)C(=O)c2cc(-c3ccc(C)cc3C)nc3ccccc23)c(OC)c1OC | 23.1 µM (active) |
| Cc1cccc(NC(=O)CN2CCN(CC(=O)NCC3(N4CCCCC4)CCCCC3)CC2)c1C | inactive |
| O=C1CSc2ccc(C(=O)NCc3ccccn3)cc2N1 | inactive |
| COc1ccc(CCNc2nc(-c3cccc(NC(C)=O)c3)cs2)cc1OC | inactive |
